Rows were chosen to be rich in hits. Some 3.7% of all compounds tested hit in one or more screens of this group.
HttQ103 aggreg: mutant huntingtin aggregation inhibition; PC12 HttQ103-GFP aggregates, Acumen cytometry, 40 h; Potency, µM (top dose mostly 46.1 µM), hits mostly inhibitors; 220,000 tested, 1.1% active; also: nearly all actives have a fitted effect of over 60% in size
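Aggregates are detected as GFP objects 1–25 µm with signal 6 STDEV over background in lysates of induced PC12 cells. These carry Huntingtin exon 1 with 103 glutamines fused to GFP under an ecdysone promoter; compounds titrated.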
HTT ATP protect: Huntington cell model cytoprotection by ATP luminescence; PC12 HTT-Q103 induced, cytoprotection, ATP luminescence, 40 h; Potency, µM (series often up to 56.4 µM), usual class: activators; 230,000 tested, 0.14% active; also: nearly all actives have a fitted effect of over 45% in size
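Cells were plated at 1500 per well in phenol red-free DMEM with 5% equine and 5% calf serum. Tebufenozide (100 nM final) and compounds were added, then ATPlite reagent, and luminescence was read.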
Tau fibril ThT: tau fibrillization inhibition (ThT binding); P10636; recombinant tau K18 P301L, heparin-induced fibrillization, ThT fluorescence; Potency, µM (series often up to 57.4 µM), hits mostly inhibitors; 270,000 tested, 2.1% active; also: nearly all actives have a fitted effect of over 55% in size
Target sequence (P10636 561-689 P618L limits assumed): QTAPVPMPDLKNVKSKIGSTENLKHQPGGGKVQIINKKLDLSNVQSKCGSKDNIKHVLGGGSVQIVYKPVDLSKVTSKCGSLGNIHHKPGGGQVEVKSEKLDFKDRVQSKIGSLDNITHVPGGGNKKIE
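ThT emission at 510 nm, taken 1 hr after adding 30 uM dye, quantifies aggregates formed when 20 uM heparin acts on human tau K18 P301L for 6 hr at 37 C.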
Tau fluor cs: counter-screen for tau fibril formation inhibitors; AID 1463; tau K18 P301L Alexa594 fluorescence, heparin fibrillization; 280,000 tested, 0.93% active; Potency, µM (highest dose often 57.7 µM); also: nearly all actives have a fitted effect of over 55% in size
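Human tau K18 P301L (15 uM unlabeled, 0.24 uM Alexa 594-labeled) in 100 mM sodium acetate pH 7 with 20 uM heparin, 6 hr at 37 C. ThT 30 uM added, 1 hr ambient; Alexa 594 FP and total fluorescence read at 555/632 nm.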
Tau FP inhib: inhibitors of human tau fibril formation; P10636; K18 P301L tau heparin fibrillization, Alexa594 FP, 6 h; Potency, µM (doses to about 57.7 µM), usual class: inhibitors; 280,000 tested, 0.39% active; AID 1468; also: nearly all actives have a fitted effect of over 55% in size
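FP of Alexa 594-tau after heparin (20 uM) induction. Substrate: human K18 P301L, 15 uM unlabeled, 0.24 uM labeled. Buffer 100 mM sodium acetate pH 7. 6 hr, 37 C.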
Hits are given with their value; 0 = inactive; ? = inconclusive; - = not tested or not shown; ! = not confirmed by another sample; [ ] = dose if it differs, or a comment. Calls follow the shape of the dose curve; as a rule, active = well fitted curve in the direction sought with a large enough effect; inconclusive = small, poorly fitted or top-dose-only effect, or another doubt; inactive = no such curve, though single readings can be large; an effect the other way counts as inactive or inconclusive.

SMILES	HttQ103 aggreg	HTT ATP protect	Tau fibril ThT	Tau fluor cs	Tau FP inhib
Cc1ccc(C2=C(Cl)C(=O)C(c3ccc(C)cc3)=C(Cl)C2=O)cc1	-	0[10 µM]	-	-	-
COc1ccc(NC(=O)Nc2nc3c(s2)CCCC3)cc1	?	0[10 µM]	?	18µM[quencher]	0
CCc1cc2c(=O)c(-c3cscn3)coc2c(CN(C)C)c1O	11µM	0[10 µM]	0	0	0
CCOc1cc(-c2nc3ccccc3s2)ccc1O	0[9.22 µM]	0[10 µM]	?	20µM[quencher]	0
NCCSCCC(=O)O	-	0[10 µM]	-	-	-
CN(C)c1ccc(C(CNC(=O)c2ccc(C#N)cc2)c2c[nH]c3ccccc23)cc1 (stereo not given)	0	0[10 µM]	?	14.1µM[quencher]	?
Cc1cccc(N2C(=O)CC(N3CCOCC3)C2=O)c1 (stereo not given)	0	0	0	0	0
COc1cc(C2C(=O)N(C3CCCCCC3)CC(=O)N2CCC2=CCCCC2)ccc1OC(C)C (stereo not given)	-	-	0	0	0
CC(C)CN1C(=S)SC(C)(C)C1n1oc(=O)n(-c2ccc(Cl)cc2)c1=O (stereo not given)	25µM	0	0	0	0
COc1ccc(C(NC(C)=O)c2ccc3cccnc3c2O)c(OC)c1 (stereo not given)	4µM	0	0	0	0
COC(=O)[C@H](Cc1ccccc1)NC(=O)[C@@H](C)CO	-	0[10 µM]	0[11.5 µM]	0[11.6 µM]	0[11.6 µM]
O=C(CCSCCC(=O)NCc1ccco1)NCc1ccco1	0	0	14µM	0	?
O=c1c(O)c(-c2cccs2)oc2ccc(Cl)cc12	14.1µM	0	?	?	0
CCOc1cc(CNC(=O)c2ccc3nc(C(C)C)oc3c2)cc(OCC)c1OCC	-	-	?	0	0
CC(=O)c1cc(-c2ccccc2)n(CCC(=O)Nc2cc(C)cc(C)c2)c1C	-	-	0	0	0
COc1ccccc1NC(=O)C1=C(C)Nc2nc(SCc3ccccc3)nn2C1c1cccc(O)c1 (stereo not given)	-	-	0	?	?
Cc1ccc(SCC(=O)N2c3ccccc3Sc3ccccc32)cc1	16µM	0	0	0	0
CC(=O)OC[C@@H]1O[C@H](CCO/N=C(\C)CCN2CCCc3nc(C)c(C)cc32)C=C[C@@H]1OC(C)=O	-	0[10 µM]	0[11.5 µM]	0[11.6 µM]	0[11.6 µM]
NC(C(=O)N[C@@H]1C(=O)N2C(C(=O)O)=C(Cl)CS[C@H]12)c1ccccc1 (stereo not given in full)	-	-	28µM	0	?
COC(=O)[C@@]1(Cc2ccccc2-c2ccco2)C=C[C@H](C)[C@@H](c2ccccc2)N1C(=O)C(F)(F)F	-	10µM	0	0	0
COc1ccc2[nH]c3c(NCCC4=CCCCC4)ncnc3c2c1	13µM	0	?	7.9µM[quencher]	?
CCN1CCOC(=O)C1CC(=O)Nc1cc(C)cc(C)c1 (stereo not given)	-	-	?	0	0
O=C(CSc1nc2ccccc2s1)c1sc2sc3ccccc3[n+]2c1O	-	0[10 µM]	-	-	-
Cc1c2cc(O)c(=O)cc-2oc2cc(O)c(O)cc12	0[9.22 µM]	0[10 µM]	3.16µM	10µM[quencher]	10µM
COc1ccc(OC)c(CNC(=O)c2nn(-c3ccc(OC)c(Cl)c3)c(=O)c3c2c2ccccc2n3C)c1	-	-	0	0	0
SMILES	HttQ103 aggreg	HTT ATP protect	Tau fibril ThT	Tau fluor cs	Tau FP inhib
CC1CCCC2(C1)NC(=S)N(c1ccccc1)N2 (stereo not given)	0	0	?	0	0
COc1ccc(C)cc1NC(=O)c1ccccc1NS(=O)(=O)c1ccc(Cl)s1	4.47µM	0	?	0	0
Cc1cccc(C(=O)CC(=O)c2cc(Cl)ccc2O)c1	13µM	0	?	?	0
Cc1ccc(OCC(=O)N2CC(C)OC(C)C2)c([N+](=O)[O-])n1 (stereo not given)	0	0.0501µM	0	0	0
COc1c(N2CCNC(C)C2)c(F)cc2c(=O)c(C(=O)O)cn(C3CC3)c12 (stereo not given)	0	3.2µM!	0	0	0
CCCC12CN3CC(CCC)(CN(C1)C3c1ccc(OCc3ccccc3)cc1)C2=O (stereo not given)	-	-	0	0	0
Cc1ccc2oc(-c3ccccc3)c(C(=O)O)c(=O)c2c1	10µM	0	?	0	0
O=C1c2cc(Br)ccc2O[C@@H](c2ccc3c(c2)OCO3)[C@@H]1O	-	0	0	0	0
CC(C)(C)OC(=O)N1CCN(c2ccc([N+](=O)[O-])cc2)CC1	0	0	4µM	0	0
NC(=O)c1c(/N=C/c2cccs2)sc2c1CCCC2	0[9.22 µM]	0[10 µM]	2.2µM	0	0
COc1cccc(NC(=O)Cn2c(=O)n(Cc3ccc(C(=O)NCc4ccc5c(c4)OCO5)cc3)c(=O)c3ccccc32)c1	-	-	0	?	25µM
CC(O)C(O)C(O)C(O)C1NCCS1 (stereo not given)	0[9.22 µM]	0[10 µM]	?	0	?
COc1ccc(S(=O)(=O)N(C(=O)C(C)C)c2ccc3oc(=O)sc3c2)cc1	?	?	?	0	0
COc1ccc(NC(=O)Cc2cccc(F)c2)cc1S(=O)(=O)Nc1ccccc1Cl	0[9.22 µM]	0[10 µM]	-	14µM[quencher]	?
c1ccc(-c2csc3nnc(SCc4ccc5c(c4)OCO5)n23)cc1	10µM	0[10 µM]	0	0	0
O=[N+]([O-])c1cc(-c2ccc(C(=S)N3CCOCC3)o2)ccc1Cl	0	0	14µM	?	?
COc1ccc(-n2c(-c3ccc(Br)cc3)c[n+]3c2CCC3)cc1	?	0	?	0	0
Cc1ncc(COC(=O)C(C)C)c2cc(C(=O)Nc3ccccc3C(F)(F)F)c(=O)oc12	-	-	0	0	0
COc1ccccc1[C@H]1C(c2ccc(F)cc2)=NN(c2ccccc2)[C@@H]1CO	-	0	?	?	?
COc1ccc(/C=N/Nc2nnc(C)n2N)cc1OC	?	0	28µM	0	?
Cc1ccc2c(c1)Sc1c(ccc3ccccc13)N2	0[9.22 µM]	0[10 µM]	3.2µM	14µM[quencher]	0
COc1ccccc1-c1noc(CCCC(=O)Nc2cc(C)ccc2C)n1	-	-	0	0	0
O=[N+]([O-])c1nn(-c2ccc3c(c2)OCCO3)n(O)c1=Nc1ccccc1	0	0[10 µM]	0	0	0
Cc1cccc(N2CCN(S(=O)(=O)c3cc(C(=O)Nc4ccc(Oc5ccccc5)cc4)ccc3F)CC2)c1C	-	-	0	0	28µM
Cn1c(=N)n(CC(=O)c2ccccc2)c2ccccc21	0[9.22 µM]	0[10 µM]	0	0	0
SMILES	HttQ103 aggreg	HTT ATP protect	Tau fibril ThT	Tau fluor cs	Tau FP inhib
Cc1ccccc1Oc1ncnc(N)c1[N+](=O)[O-]	0	0	0	0	0
O=[N+]([O-])c1cc(Cl)cc(/C=N/Nc2nc3ccccc3s2)c1O	0[9.22 µM]	0[10 µM]	11.2µM	25.1µM[quencher]	0
COC1=C(Nc2ccccc2)C(=O)c2ccccc2C1=O	0	0[10 µM]	7.08µM	?	?
CCc1ccc(NC(=O)C(=O)NCCc2sc(-c3ccc(OC)c(OC)c3)nc2C)cc1	-	-	0	0	0
O=C(NN1C(=O)/C(=C/c2cccs2)SC1=S)c1ccccc1	0	0[10 µM]	?	0	0
Cc1c(N=Cc2cccs2)c(=O)n(-c2ccccc2)n1C	0	0	0	0	0
COC(=O)C/C=C/C(C)C(OC)c1ccccc1Br (stereo not given)	-	0[10 µM]	0[11.5 µM]	0[11.6 µM]	0[11.6 µM]
CC(C)(C)OC(=O)NCC(=O)Oc1cc2oc(=O)cc(-c3ccccc3)c2cc1Cl	4µM	0[10 µM]	0	0	0
